# According to the supplement of paper PMC10849652:
# About 7,900 targets were measured; listed, in parts, are those with a hit and a random draw of the rest. About 0.6% of all pairs of compound and target were hits. A number with no mark means an inactive call.
# What was measured:
# Assay in all cases: log2 fold change, soluble protein after heating vs DMSO (PISA); higher = thermal stabilisation; K562 cells, 10 uM, 30 min; active = over 0.2 and 3.5 SD of the protein, either way, in both replicates (recomputed)
# [1] = compound: C#Cc1cccc(Nc2ncnc3cc(OCCOC)c(OCCOC)cc23)c1 [erlotinib]
# Method in brief: (§1)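 Values are thermal stability changes relative to control samples and are taken from duplicates. They are stated as log2 fold changes. Before quantification by TMTpro 16plex LC-MS/MS with equalised channel sums, K562 cells at 2×10^6 cells/mL were treated with 10 μM compound for 30 min, heated in aliquots for 3 min across 48°C-58°C, pooled, extracted in PBS with 0.5% NP-40 at 4°C, and centrifuged at 21,000xg for 90 min to give the soluble supernatant.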
# [2] = compound: C/C(=N\NC(=O)C1=CC(=CC=C1)S(=O)(=O)N2CCOCC2)/C3=C(C=CC(=C3)Cl)O
# Method in brief: as §1
# [3] = compound: C1=CC(=C(C=C1Cl)C2=NC3=NC=CN=C3C(=N2)NC4=CC=NC=C4)F
# Method in brief: as §1
# [4] = compound: C1=CC(=CC=C1C2=NC3=C(N2)C=C(C=C3)C(=O)N)OC4=CC=C(C=C4)Cl
# Method in brief: as §1
# [5] = compound: C1=CC2=C(C=CC(=C2)/C=C\3/C(=O)NC(=NCC4=CC=CS4)S3)N=C1
# Method in brief: as §1
# [6] = compound: C1=CC2=NC=CN=C2C=C1/C=C/3\C(=O)NC(=O)S3
# Method in brief: as §1
# [7] = compound: C1=CC=C(C=C1)C2=NC(=C(N2)C3=CC=NC=C3)C4=CC(=C(C=C4)Cl)O
# Method in brief: as §1
# [8] = compound: C1=CC=C2C(=C1)C3=NNC4=CC=CC(=C43)C2=O
# Method in brief: as §1
# [9] = compound: C1CCN(C1)C(=O)NC2=CC=CC(=C2)NC3=NC=C(C(=N3)NCCC4=CN=CN4)Br
# Method in brief: as §1
# [10] = compound: C1CN(CCC1(CC2=CC=C(C=C2)Cl)N)C3=NC=NC4=C3C=CN4
# Method in brief: as §1
# [11] = compound: C1COCCN1CCN2C3=CC=CC=C3N=C2NC(=O)C4=CC(=CC=C4)[N+](=O)[O-] [IRAK-1-4 Inhibitor I]
# Method in brief: as §1
# [12] = compound: C=CC(=O)N1CCC[C@@H](n2nc(-c3ccc(Oc4ccccc4)cc3)c3c(N)ncnc32)C1 [ibrutinib]
# Method in brief: as §1
# [13] = compound: CC(=O)c1cnc2ccc(-c3cc(Cl)c(O)c(Cl)c3)nc2c1N[C@H]1CC[C@H](CN(C)C)CC1
# Method in brief: as §1
# [14] = compound: CC(C)(C)Cn1c(N)nc2ccc(-c3[nH]c(C(C)(C)C)nc3-c3ccc(F)cc3)nc21 [ralimetinib]
# Method in brief: as §1
# [15] = compound: CC(C)(O)CC(=O)NCCn1ccc2ncnc(Nc3ccc(Oc4cccc(C(F)(F)F)c4)c(Cl)c3)c21
# Method in brief: as §1
# [16] = compound: CC(C)C1=C2N=C(C=C(N2N=C1)NCC3=CC=CC=C3)NCCCCCCN
# Method in brief: as §1
# [17] = compound: CC(C)C[C@@H](C=O)NC(=O)[C@H](CC(C)C)NC(=O)[C@H](CC(C)C)NC(=O)OCc1ccccc1
# Method in brief: as §1
# [18] = compound: CC(C)N(C[C@H]1O[C@@H](n2cnc3c(N)ncnc32)[C@H](O)[C@@H]1O)[C@H]1C[C@@H](CCc2nc3cc(C(C)(C)C)ccc3[nH]2)C1 [pinometostat]
# Method in brief: as §1
# [19] = compound: CC1=C(C(CC(=O)N1)C2=CC=C(C=C2)C(F)(F)F)C(=O)NC3=C(C=C4C(=C3)C=NN4)F
# Method in brief: as §1
# [20] = compound: CC1=C(C2=C(C=C1)C(=O)C3=CC=CC=C3N2CCCN)C
# Method in brief: as §1
# UniProt Q13137, sequence (Q13137 whole entry, looked up): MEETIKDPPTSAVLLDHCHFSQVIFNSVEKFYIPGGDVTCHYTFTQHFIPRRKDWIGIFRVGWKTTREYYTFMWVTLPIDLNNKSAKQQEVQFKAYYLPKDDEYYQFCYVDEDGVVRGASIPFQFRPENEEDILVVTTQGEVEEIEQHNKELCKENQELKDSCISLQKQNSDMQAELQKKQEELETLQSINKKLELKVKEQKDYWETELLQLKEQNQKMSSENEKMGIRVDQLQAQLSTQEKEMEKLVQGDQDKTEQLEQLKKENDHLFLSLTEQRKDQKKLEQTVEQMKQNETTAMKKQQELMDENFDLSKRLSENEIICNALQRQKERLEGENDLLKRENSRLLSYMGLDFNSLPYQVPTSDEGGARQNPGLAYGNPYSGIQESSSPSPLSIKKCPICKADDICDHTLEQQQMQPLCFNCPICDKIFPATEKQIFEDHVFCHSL
# UniProt Q8WUX2, sequence (Q8WUX2 whole entry, looked up): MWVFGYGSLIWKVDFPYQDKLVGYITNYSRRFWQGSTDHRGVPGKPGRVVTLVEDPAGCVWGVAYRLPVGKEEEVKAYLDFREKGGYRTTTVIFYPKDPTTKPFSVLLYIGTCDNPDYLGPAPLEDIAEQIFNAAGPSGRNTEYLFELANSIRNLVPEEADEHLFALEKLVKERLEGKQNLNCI
# UniProt P42575, sequence (P42575 whole entry, looked up): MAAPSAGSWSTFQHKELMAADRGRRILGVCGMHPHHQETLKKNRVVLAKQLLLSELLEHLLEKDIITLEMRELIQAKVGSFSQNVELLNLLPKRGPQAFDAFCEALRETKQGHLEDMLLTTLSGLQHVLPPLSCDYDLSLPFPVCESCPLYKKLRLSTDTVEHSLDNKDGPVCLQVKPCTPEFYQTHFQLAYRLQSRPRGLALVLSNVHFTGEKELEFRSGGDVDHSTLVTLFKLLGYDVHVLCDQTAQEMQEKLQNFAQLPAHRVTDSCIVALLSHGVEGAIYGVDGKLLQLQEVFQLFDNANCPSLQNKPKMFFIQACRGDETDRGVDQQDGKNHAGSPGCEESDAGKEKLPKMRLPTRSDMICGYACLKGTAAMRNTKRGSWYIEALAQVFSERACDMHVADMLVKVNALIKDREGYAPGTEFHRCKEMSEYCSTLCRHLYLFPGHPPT
# UniProt P48729, sequence (P48729 whole entry, looked up): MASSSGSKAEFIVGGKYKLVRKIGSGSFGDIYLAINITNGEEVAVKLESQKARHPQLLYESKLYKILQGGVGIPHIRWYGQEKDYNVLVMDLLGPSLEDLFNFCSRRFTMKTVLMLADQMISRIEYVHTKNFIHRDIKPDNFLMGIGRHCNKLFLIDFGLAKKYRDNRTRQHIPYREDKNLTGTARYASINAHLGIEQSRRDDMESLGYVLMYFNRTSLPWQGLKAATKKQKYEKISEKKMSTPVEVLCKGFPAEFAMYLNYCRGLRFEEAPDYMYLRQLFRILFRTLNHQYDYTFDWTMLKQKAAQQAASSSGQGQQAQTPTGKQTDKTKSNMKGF
# UniProt Q14790, sequence (Q14790 whole entry, looked up): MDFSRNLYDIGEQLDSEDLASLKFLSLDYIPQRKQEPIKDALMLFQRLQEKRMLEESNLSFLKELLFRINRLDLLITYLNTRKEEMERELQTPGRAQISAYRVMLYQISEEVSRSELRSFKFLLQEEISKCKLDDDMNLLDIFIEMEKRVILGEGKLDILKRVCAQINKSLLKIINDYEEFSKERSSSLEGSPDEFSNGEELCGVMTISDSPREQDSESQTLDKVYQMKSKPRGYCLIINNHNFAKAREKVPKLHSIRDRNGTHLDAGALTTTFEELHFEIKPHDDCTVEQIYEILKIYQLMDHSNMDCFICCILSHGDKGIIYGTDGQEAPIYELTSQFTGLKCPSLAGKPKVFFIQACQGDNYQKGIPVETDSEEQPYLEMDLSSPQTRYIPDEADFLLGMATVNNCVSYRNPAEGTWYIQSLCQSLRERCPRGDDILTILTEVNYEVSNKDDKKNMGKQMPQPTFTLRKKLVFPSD
# UniProt Q86X95, sequence (Q86X95 whole entry, looked up): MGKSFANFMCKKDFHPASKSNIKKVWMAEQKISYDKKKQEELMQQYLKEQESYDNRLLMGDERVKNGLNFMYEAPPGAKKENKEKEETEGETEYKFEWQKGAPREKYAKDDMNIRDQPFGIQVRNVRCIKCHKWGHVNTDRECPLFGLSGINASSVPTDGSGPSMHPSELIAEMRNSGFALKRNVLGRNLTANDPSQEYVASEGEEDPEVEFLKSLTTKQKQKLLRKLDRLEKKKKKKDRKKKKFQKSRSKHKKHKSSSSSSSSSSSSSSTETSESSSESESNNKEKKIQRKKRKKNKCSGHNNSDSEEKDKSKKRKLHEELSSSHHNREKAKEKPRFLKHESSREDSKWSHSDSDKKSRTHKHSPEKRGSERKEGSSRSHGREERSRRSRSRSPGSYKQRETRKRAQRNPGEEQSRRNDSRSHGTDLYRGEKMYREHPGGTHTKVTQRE
# UniProt P51946, sequence (P51946 whole entry, looked up): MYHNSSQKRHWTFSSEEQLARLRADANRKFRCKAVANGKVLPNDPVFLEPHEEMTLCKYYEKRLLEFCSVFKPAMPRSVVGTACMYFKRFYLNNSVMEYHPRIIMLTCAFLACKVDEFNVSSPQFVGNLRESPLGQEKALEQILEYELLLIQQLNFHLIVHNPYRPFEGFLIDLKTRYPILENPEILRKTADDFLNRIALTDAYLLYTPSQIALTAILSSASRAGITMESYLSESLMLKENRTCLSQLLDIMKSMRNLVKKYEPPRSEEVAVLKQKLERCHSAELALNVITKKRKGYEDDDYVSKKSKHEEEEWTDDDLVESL
# UniProt Q96G23, sequence (Q96G23 whole entry, looked up): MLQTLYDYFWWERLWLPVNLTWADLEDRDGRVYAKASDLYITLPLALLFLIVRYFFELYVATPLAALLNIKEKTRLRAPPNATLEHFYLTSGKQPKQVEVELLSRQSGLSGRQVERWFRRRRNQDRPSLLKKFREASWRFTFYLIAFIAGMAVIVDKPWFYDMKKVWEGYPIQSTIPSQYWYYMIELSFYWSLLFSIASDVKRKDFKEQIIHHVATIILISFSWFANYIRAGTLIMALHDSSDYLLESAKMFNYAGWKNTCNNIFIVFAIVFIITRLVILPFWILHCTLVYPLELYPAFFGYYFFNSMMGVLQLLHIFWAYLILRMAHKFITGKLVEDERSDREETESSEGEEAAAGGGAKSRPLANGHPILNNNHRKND
# UniProt P68400, sequence (P68400 whole entry, looked up): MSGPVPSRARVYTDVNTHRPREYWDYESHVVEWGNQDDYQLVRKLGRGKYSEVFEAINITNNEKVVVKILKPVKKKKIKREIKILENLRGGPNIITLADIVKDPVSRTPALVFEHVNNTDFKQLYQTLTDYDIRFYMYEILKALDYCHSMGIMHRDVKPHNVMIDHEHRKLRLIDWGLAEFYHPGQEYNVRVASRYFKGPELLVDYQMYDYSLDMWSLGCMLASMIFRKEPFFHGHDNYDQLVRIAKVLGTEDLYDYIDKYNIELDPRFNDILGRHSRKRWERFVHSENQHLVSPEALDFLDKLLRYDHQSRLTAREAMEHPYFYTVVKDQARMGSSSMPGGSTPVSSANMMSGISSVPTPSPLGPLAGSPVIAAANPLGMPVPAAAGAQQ
# UniProt Q96RR4, sequence (Q96RR4 whole entry, looked up): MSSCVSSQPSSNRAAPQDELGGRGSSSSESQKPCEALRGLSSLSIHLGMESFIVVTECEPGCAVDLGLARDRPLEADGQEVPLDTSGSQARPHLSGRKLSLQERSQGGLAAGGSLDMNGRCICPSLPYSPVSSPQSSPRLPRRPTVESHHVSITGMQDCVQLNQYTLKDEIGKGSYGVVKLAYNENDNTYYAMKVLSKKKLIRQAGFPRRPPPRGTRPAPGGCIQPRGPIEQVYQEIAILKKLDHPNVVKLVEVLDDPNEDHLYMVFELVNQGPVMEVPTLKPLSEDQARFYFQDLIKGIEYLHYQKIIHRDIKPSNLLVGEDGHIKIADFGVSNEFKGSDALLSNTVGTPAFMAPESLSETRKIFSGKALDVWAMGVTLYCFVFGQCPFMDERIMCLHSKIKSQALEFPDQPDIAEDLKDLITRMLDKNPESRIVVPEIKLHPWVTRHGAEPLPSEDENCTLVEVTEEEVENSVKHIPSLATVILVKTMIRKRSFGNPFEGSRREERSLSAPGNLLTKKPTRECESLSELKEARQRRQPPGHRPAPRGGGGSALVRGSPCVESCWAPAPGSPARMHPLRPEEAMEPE
# UniProt P20674, sequence (P20674 whole entry, looked up): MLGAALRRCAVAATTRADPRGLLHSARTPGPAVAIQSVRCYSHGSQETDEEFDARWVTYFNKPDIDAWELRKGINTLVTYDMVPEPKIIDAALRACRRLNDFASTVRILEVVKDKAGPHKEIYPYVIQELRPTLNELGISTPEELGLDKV
# UniProt Q9UKF6, sequence (Q9UKF6 whole entry, looked up): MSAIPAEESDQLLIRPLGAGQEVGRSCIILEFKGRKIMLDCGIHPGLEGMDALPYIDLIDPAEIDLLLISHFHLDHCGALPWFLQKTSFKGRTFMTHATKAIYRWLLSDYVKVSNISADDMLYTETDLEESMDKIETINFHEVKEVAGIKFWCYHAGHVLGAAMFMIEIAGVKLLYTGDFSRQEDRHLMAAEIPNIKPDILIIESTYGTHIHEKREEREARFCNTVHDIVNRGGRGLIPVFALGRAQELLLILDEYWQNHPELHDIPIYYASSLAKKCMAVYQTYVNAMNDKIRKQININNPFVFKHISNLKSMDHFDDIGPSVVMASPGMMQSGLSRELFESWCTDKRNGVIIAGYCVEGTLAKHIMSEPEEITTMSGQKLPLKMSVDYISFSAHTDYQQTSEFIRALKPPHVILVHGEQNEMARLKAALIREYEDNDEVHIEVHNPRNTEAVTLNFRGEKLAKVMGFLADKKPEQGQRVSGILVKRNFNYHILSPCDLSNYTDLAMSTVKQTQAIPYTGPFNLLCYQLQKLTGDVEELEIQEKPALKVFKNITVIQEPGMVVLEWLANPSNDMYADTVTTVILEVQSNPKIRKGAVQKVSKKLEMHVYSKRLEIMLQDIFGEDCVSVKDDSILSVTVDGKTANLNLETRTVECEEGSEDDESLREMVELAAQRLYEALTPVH
Target,log2 fold change [1],log2 fold change [2],log2 fold change [3],log2 fold change [4],log2 fold change [5],log2 fold change [6],log2 fold change [7],log2 fold change [8],log2 fold change [9],log2 fold change [10],log2 fold change [11],log2 fold change [12],log2 fold change [13],log2 fold change [14],log2 fold change [15],log2 fold change [16],log2 fold change [17],log2 fold change [18],log2 fold change [19],log2 fold change [20]
CASP8 isoform 9 (UniProt Q14790),-0.008,0.056,-0.055,-0.023,0.021,0.052,-0.078,0.104,-0.051,-0.014,-0.056,-0.027,0.098,-0.058,-0.092,-0.264,-0.025,0.124,0.028,0
CSNK1A1 (UniProt P48729),0.073,0.002,-0.028,-0.002,-0.008,0.018,-0.029,-0.088,0.001,-0.064,-0.016,0.015,-0.053,0.026,-0.041,-0.25 (active),0.145,0.112,0.038,0.028
CAMKK2 (UniProt Q96RR4),-0.091,-0.047,-0.026,-0.232,-0.059,-0.081,-0.122,-0.037,-0.19,0.23,-0.05,-0.069,0.131,-0.117,0.002,0.069,-0.052,0.142,0.039,-0.025
CASP2 (UniProt P42575),0.069,-0.007,0.056,-0.011,0.054,-0.025,-0.011,0.028,0.004,-0.053,0.017,0.027,0,-0.074,-0.073,-0.082,0.072,-0.013,-0.016,0.091
CS (UniProt O75390),0.028,0.035,0.033,0.002,0.051,-0.009,0.072,-0.064,-0.015,0.035,0.02,-0.004,0.002,-0.04,-0.178,-0.148,-0.069,-0.05,0.02,0.008
C16orf58 (UniProt Q96GQ5),0.033,0.01,0.051,0.023,0.061,0.042,-0.001,-0.021,0.006,0.036,0.031,-0.022,0.01,-0.017,-0.045,-0.199,0.001,0.005,0.001,0.045
CIR1 (UniProt Q86X95),-0.008,-0.035,-0.254,0.055,-0.054,-0.029,-0.144,-0.016,-0.008,0.002,-0.023,0.121,-0.05,0.083,0.128,0.198,0.175,0.169,,0.022
CHAC2 (UniProt Q8WUX2),0.025,-0.011,0.001,-0.012,-0.003,-0.033,-0.018,0.001,-0.025,0.093,0.038,-0.058,-0.009,-0.021,0.085,0.03,0,0.01,-0.061,-0.036
CLUH (UniProt O75153),0.08,0,0.318,-0.042,0.137,0.324 (active),0.03,0.058,-0.043,-0.027,0.107,,0.467 (active),0.028,-0.048,-0.179,-0.009,0.045,-0.094,0.095
CCNH (UniProt P51946),-0.022,0.021,0.034,-0.016,-0.045,0.031,0.022,-0.004,-0.011,-0.015,-0.01,-0.04,-0.24 (active),-0.04,-0.009,0.084,-0.053,0.022,0.045,-0.01
CSK (UniProt P41240),0.023,0.031,-0.038,0.005,0.056,-0.022,0.024,-0.02,-0.034,-0.05,-0.016,0.074,0.111,0.011,-0.034,-0.131,0.031,0,-0.016,-0.011
CSNK2A1 (UniProt P68400),-0.03,-0.011,0.006,0.024,0.139,0.296 (active),-0.041,0.094,-0.003,-0.013,0.022,0.029,0.245 (active),-0.082,0.006,-0.064,-0.021,0.103,0.004,0.159
CALCOCO2 isoform 4 (UniProt Q13137),-0.081,0.018,-0.08,0.059,0.022,-0.043,-0.003,-0.057,-0.016,-0.052,0.004,-0.016,-0.09,0.045,-0.005,-0.599 (active),0.115,0.054,0.045,-0.065
CERS2 (UniProt Q96G23),0.032,0.001,0.013,0.007,0.004,0.033,0.01,-0.025,0.074,0.087,0.06,-0.013,0.125,-0.026,-0.176,-0.425 (active),0.034,0.042,0.003,-0.04
COX5A (UniProt P20674),-0.005,-0.05,0.104,0.052,0.045,0.016,0.183,0.051,-0.026,-0.081,0.041,0.008,-0.09,-0.053,-0.103,0.058,-0.069,-0.042,0.041,0.122
CPSF3 (UniProt Q9UKF6),0.006,0.104,0.028,0,-0.003,0.048,0,-0.022,-0.005,-0.011,-0.044,-0.04,0.026,-0.006,0.028,-0.052,0.035,0.036,-0.025,-0.013
